Measured values reported in PubChem BioAssay.
For part of these data: Measured potencies and affinities stand elsewhere. The source made the active and inactive calls.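 The calls were made as follows, unless noted: active = compound raising the membrane signal above positive-control mean plus 3 SD in both repeats, and a primary screen hit; inactive = the rest.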

Tests used:
[1] = test system: TRPC4 beta (transient receptor potential cation channel C4), mouse; assay: activators of mouse TRPC4 channel, confirmation, cell-based, Fluo4 calcium, HEK293 TRPC4beta/mu-opioid, duplicates, 10 µM (AID 2426;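 active = fluorescence ratio normalized to control raised more than 50% in primary screen plus both repeat runs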); conditions: Fluo4 calcium fluorescence, at 10 µM; stronger effect = higher value
[2] = test system: transient receptor potential cation channel C4 beta (TRPC4), mouse; assay: activators of mouse TRPC4 channel, confirmation, cell-based, second round, Fluo4, HEK293 TRPC4beta/mu-opioid, 1 µM (AID 2461;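 active = primary screen active and over 50% activation in each of two duplicate runs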); conditions: Fluo4 calcium fluorescence, at 1 µM; stronger effect = higher value
[3] = test system: TRPC4 (transient receptor potential cation channel C4 beta), mouse; assay: positive allosteric modulators of mouse TRPC4, confirmation, cell-based, second round, Fluo-4, HEK293 TRPC4beta/mu-opioid, 1 µM (AID 2554;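 active = primary screen hit whose fluorescence ratio, in both repeats, exceeds the weak agonist control mean by 3 SD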); conditions: DAMGO EC20, Fluo-4 calcium flux, at 1 µM; stronger effect = higher value
[4] = test system: TRPC4 beta (transient receptor potential cation channel C4), mouse; assay: positive allosteric modulators of mouse TRPC4, confirmation, cell-based, Fluo-4, HEK293 TRPC4beta/mu-opioid (AID 2555;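 active = primary screen hit whose calcium fluorescence ratio, in both repeats, exceeds the weak agonist control mean by 3 SD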); conditions: DAMGO EC20, Fluo-4 calcium flux, at 10 µM; stronger effect = higher value
[5] = target: Short transient receptor potential channel 4 (Mus musculus) (UniProt Q9QUQ5); assay: inhibitors of mouse TRPC4 channel, confirmation, cell-based, Fluo4, HEK293 TRPC4beta/mu-opioid (AID 2636;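 active = calcium signal cut by more than 3 SD below the full-agonist control yet still positive, in both repeats and the earlier primary screen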); conditions: DAMGO, Fluo4 calcium flux, at 10 µM; stronger effect = higher value
Chain of Short transient receptor potential channel 4 (Mus musculus) (Q9QUQ5 whole entry, looked up): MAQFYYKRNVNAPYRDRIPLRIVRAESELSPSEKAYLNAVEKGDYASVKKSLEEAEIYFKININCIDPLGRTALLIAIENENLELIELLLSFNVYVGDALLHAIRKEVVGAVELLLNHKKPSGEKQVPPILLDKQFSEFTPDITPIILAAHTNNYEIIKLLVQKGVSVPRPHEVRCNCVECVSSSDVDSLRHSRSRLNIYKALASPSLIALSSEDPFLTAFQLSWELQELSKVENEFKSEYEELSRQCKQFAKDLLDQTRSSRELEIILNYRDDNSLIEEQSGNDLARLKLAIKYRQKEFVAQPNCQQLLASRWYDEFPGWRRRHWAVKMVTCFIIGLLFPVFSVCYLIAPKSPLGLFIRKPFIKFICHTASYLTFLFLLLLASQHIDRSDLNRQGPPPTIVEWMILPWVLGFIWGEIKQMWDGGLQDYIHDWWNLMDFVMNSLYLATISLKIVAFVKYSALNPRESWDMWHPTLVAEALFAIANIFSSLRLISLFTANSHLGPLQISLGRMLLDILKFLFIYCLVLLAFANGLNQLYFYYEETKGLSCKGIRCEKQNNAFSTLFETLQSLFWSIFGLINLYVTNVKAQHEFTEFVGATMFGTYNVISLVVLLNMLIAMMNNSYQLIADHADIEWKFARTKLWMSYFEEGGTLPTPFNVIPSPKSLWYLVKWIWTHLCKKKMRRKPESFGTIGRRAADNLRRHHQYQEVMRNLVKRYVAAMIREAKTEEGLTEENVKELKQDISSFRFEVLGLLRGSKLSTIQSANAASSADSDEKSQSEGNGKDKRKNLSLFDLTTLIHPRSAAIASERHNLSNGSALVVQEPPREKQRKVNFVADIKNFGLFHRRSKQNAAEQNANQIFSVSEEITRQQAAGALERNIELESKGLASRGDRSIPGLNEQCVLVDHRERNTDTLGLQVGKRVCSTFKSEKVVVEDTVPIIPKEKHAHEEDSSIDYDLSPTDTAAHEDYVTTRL

[6] = target: Short transient receptor potential channel 4 (Mus musculus) (UniProt Q9QUQ5); assay: inhibitors of mouse TRPC4 channel, confirmation, cell-based, second round, Fluo4, HEK293 TRPC4beta/mu-opioid, 1 µM (AID 2637;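 active = calcium signal ratio cut to more than 3 SD under the fully stimulated control mean yet still positive, in both repeats and the primary screen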;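 as to inhibition: percent of integrated ratio relative to wells lacking test compound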); conditions: Fluo4 calcium flux, DAMGO, at 1 µM; stronger effect = higher value
[7] = target: Short transient receptor potential channel 4 (Mus musculus) (UniProt Q9QUQ5); assay: mouse TRPC4 channel activators, dose response, cell-based, HEK293 TRPC4/mu-opioid, Fluo-4 calcium (AID 434937;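 active = primary screen activator hit with a dose response curve and TRPC4 channel activation at any tested dose; inactive = no activation, no dose response, or not a primary hit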)
[8] = target: Short transient receptor potential channel 4 (Mus musculus) (UniProt Q9QUQ5); assay: TRPC4 positive allosteric modulators, dose response, cell-based, HEK293 TRPC4/mu-opioid, Fluo-4 calcium, EC20 DAMGO (AID 434941;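 active = earlier screen potentiator hit that boosts the TRPC4 ion channel at some dose, with a dose response; inactive = no potentiation, no dose response, or not a prior hit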;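 also: calcium entry triggered by an EC20 dose of DAMGO at the co-expressed mu-opioid receptor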)
[9] = target: Short transient receptor potential channel 6 (Mus musculus) (UniProt Q61143); assay: inhibition of mouse TRPC6 channel, confirmation, selectivity assay for TRPC4 inhibitor project, cell-based, HEK293, membrane potential dye, duplicate (AID 434948;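 active = active in primary screen and both duplicates, each dropping signal beyond three positive-control SD with fluorescence still positive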); conditions: HEK293 TRPC6, membrane potential dye fluorescence, at 10 µM, stimulated with maximal-effect acetylcholine; stronger effect = higher value
Chain of Short transient receptor potential channel 6 (Mus musculus) (Q61143 whole entry, looked up): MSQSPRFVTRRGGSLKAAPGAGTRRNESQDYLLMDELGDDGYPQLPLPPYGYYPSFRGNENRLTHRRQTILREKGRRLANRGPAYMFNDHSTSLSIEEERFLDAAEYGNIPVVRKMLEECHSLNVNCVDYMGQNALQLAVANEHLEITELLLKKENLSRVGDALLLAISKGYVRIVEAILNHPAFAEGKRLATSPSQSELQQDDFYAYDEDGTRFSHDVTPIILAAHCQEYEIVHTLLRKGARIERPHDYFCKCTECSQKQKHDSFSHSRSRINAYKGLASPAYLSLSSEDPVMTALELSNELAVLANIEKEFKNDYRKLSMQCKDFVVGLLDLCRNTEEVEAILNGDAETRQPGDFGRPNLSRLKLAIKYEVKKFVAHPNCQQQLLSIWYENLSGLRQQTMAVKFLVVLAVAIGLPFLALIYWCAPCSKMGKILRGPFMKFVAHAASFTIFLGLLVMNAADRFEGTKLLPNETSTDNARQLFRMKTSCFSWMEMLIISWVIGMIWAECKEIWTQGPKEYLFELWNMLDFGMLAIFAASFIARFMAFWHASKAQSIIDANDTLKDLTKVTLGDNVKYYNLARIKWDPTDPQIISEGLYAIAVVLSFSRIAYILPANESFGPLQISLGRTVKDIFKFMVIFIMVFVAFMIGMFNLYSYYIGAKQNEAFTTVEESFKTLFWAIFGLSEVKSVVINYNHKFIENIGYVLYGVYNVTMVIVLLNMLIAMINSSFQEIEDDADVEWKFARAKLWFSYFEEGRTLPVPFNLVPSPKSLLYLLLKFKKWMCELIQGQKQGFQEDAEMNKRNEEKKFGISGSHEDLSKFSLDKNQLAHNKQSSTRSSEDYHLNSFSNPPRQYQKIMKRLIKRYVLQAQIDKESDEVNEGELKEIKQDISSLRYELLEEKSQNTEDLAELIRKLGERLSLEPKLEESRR

[10] = target: Short transient receptor potential channel 6 (Mus musculus) (UniProt Q61143); assay: activation of mouse TRPC6 channel, confirmation, selectivity assay for TRPC4 activator project, cell-based, HEK293, membrane potential dye, duplicate (AID 434950;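 active = membrane potential signal rise above negative control mean plus 3 SD in both duplicates, also active in the earlier TRPC4 screen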); conditions: HEK293 TRPC6, membrane potential fluorescence, at 10 µM; stronger effect = higher value
[11] = target: Short transient receptor potential channel 6 (Mus musculus) (UniProt Q61143); assay: TRPC6 potentiation by TRPC4 potentiator hits, confirmation, selectivity assay for TRPC4 potentiator project, HEK293 cells, membrane potential dye, duplicate (AID 434952); conditions: HEK293 TRPC6, membrane potential dye fluorescence, at 10 µM, maximal acetylcholine added after compound; stronger effect = higher value
[12] = target: Short transient receptor potential channel 4 (Mus musculus) (UniProt Q9QUQ5); assay: calcium flux activators in TRPC4/5HT1a cells, counter-screen for TRPC4 activator project, cell-based, second counter screen, HEK293 TRPC4/5HT1a, Fluo-4 (AID 434977;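 active = calcium signal rise above buffer-control mean plus 5 SD in both duplicates, and also a hit in the primary screen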); conditions: Fluo-4 calcium flux, at 10 µM; stronger effect = higher value
[13] = calcium flux inhibitors in TRPC4/5HT1a cells, confirmation, counter-screen for TRPC4 inhibitor project, cell-based, second counter screen, HEK293 TRPC4/5HT1a, Fluo-4 (AID 434978;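 active = primary screen active whose calcium signal fell more than 3 SD beyond the full-serotonin control mean in both duplicate plates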;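 as to outcome: serotonin given first at submaximal then at maximal dose after compound preincubation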); conditions: Fluo-4 calcium flux, at 10 µM, serotonin added to trigger calcium flux; stronger effect = higher value
[14] = test system: TRPC4 (mouse), co-expressed with 5HT1a in HEK293; assay: calcium flux potentiators in TRPC4/5HT1a cells, confirmation, counter-screen for TRPC4 potentiator project, cell-based, second counter screen, HEK293 TRPC4/5HT1a, Fluo-4 (AID 434979;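 active = signal rise over 3 SD above mean of control wells given weak agonist, in both repeats and first screen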); conditions: Fluo-4 calcium flux, at 10 µM, serotonin added at its EC20 dose; stronger effect = higher value
[15] = calcium flux activation in mu-opioid HEK293 cells, confirmation, counter-screen for TRPC4 activator project, cell-based, HEK293 mu-opioid receptor line (AID 449723;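 active = hit in primary screen, with calcium signal over 5 SD above buffer well mean in both duplicates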;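 also: counter screen cells carry the mu-opioid receptor alone and lack TRPC4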); conditions: Fluo-4 calcium fluorescence, at 10 µM; stronger effect = higher value
[16] = calcium flux enhancement in mu-opioid HEK293 cells, confirmation, counter-screen for TRPC4 allosteric potentiator project, cell-based, HEK293 mu-opioid receptor line (AID 449724;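 active = calcium signal rise more than 3 SD above the low-dose agonist control mean, in both duplicate plates and the primary screen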); conditions: Fluo-4 calcium flux, at 10 µM, compound added before EC20 DAMGO stimulus; stronger effect = higher value

| Structure (SMILES) | outcome [1] | outcome [2] | outcome [3] | outcome [4] | inhibition [5] | outcome [6] | outcome [7] | outcome [8] | inhibition [9] | outcome [10] | outcome [11] | outcome [12] | inhibition [13] | outcome [14] | outcome [15] | outcome [16] | outcome [5] | outcome [13] | inhibition [6] | outcome [9] |
| --- | --- | --- | --- | --- | --- | --- | --- | --- | --- | --- | --- | --- | --- | --- | --- | --- | --- | --- | --- | --- |
| CCCCn1c2ccccc2c2nnc(SCCN3CCCCC3)nc21 | inactive | inactive | inactive | inactive | 84% (active) | inactive | inactive | inactive | 44.5% (active) | inactive | inactive | inactive | 31.3% (active) | inactive | inactive | inactive | – | – | – | – |
| Cc1ccc(-c2[nH]c3ccccc3c2SCCN)cc1 | inactive | inactive | inactive | inactive | – | inactive | inactive | inactive | 34.5% (active) | inactive | inactive | inactive | – | inactive | inactive | inactive | inactive | inactive | – | – |
| Cc1cc(N2CCCCCC2)nc2ccccc12 | inactive | inactive | inactive | inactive | 87% (active) | – | inactive | inactive | – | inactive | inactive | inactive | 15.6% (active) | inactive | inactive | inactive | – | – | 55% (active) | inactive |
| COc1ccc(CN2CCN(C(=O)c3ccc(F)cc3)CC2)c(OC)c1 | inactive | inactive | inactive | inactive | 93% (active) | – | inactive | inactive | – | inactive | inactive | inactive | 35.3% (active) | inactive | inactive | inactive | – | – | 57% (active) | inactive |
| O=C(CSc1nc(=O)n(CCN2CCOCC2)c2c1CCC2)Nc1ccc(OC(F)(F)F)cc1 | inactive | inactive | inactive | inactive | 69% (active) | inactive | inactive | inactive | – | inactive | inactive | inactive | – | inactive | inactive | inactive | – | inactive | – | inactive |
| O=C(CSc1nc2ccccc2c(=O)n1CCCO)N1CCc2ccccc21 | inactive | inactive | inactive | inactive | 94% (active) | – | inactive | inactive | – | inactive | inactive | inactive | 13.1% (active) | inactive | inactive | inactive | – | – | 67% (active) | inactive |
| COc1ccc(CN(C)C(=O)c2ccc(NC(=O)CC3SC(N4CCCC4)=NC3=O)cc2)c(OC)c1 (stereo not given) | inactive | inactive | inactive | inactive | 56% (active) | inactive | inactive | inactive | – | inactive | inactive | inactive | – | inactive | inactive | inactive | – | inactive | – | inactive |
| CCc1ccc(/C=C2/SC(=S)N(CCCC(=O)Nc3ccccc3C(=O)O)C2=O)cc1 | inactive | inactive | inactive | inactive | 93% (active) | inactive | inactive | inactive | – | inactive | inactive | inactive | 21.2% (active) | inactive | inactive | inactive | – | – | – | inactive |
| CCOC(=O)C1(Cc2cccc(OC)c2)CCN(Cc2ccc(OC)c(O)c2)CC1 | inactive | inactive | inactive | inactive | – | inactive | inactive | inactive | – | inactive | inactive | inactive | – | inactive | inactive | inactive | inactive | inactive | – | inactive |
| COc1ccc(NC(=O)c2cccc(N3C(=O)C4CC=C(C)CC4C3=O)c2)c(OC)c1 (stereo not given) | inactive | inactive | inactive | inactive | 75% (active) | inactive | inactive | inactive | – | inactive | inactive | inactive | – | inactive | inactive | inactive | – | inactive | – | inactive |
| O=C(CSc1nnc(-c2ccc(Cl)cc2Cl)n1C1CCCCC1)N1CCCC1 | inactive | inactive | inactive | inactive | – | – | inactive | inactive | – | inactive | inactive | inactive | – | inactive | inactive | inactive | inactive | inactive | 48% (active) | inactive |
| Cc1nn(-c2cccc(Cl)c2)c2nc(C(F)(F)F)[nH]c(=O)c12 | inactive | inactive | inactive | inactive | 95% (active) | – | inactive | inactive | – | inactive | inactive | inactive | 34.8% (active) | inactive | inactive | inactive | – | – | 56% (active) | inactive |
| CCn1c(NCc2c[nH]c3ccccc23)nc2ccccc21 | inactive | inactive | inactive | inactive | 89% (active) | inactive | inactive | inactive | – | inactive | inactive | inactive | 32.7% (active) | inactive | inactive | inactive | – | – | – | inactive |
| Cc1cc(N2CCCCC2)nc2ccccc12 | inactive | inactive | inactive | inactive | 83% (active) | – | inactive | inactive | – | inactive | inactive | inactive | 28.5% (active) | inactive | inactive | inactive | – | – | 40% (active) | inactive |
| N=c1c2c(n(Cc3ccc(Cl)cc3)c3c1CCC3)CCC2 | inactive | inactive | inactive | inactive | 96% (active) | – | inactive | inactive | 34.5% (active) | inactive | inactive | inactive | 10.6% (active) | inactive | inactive | inactive | – | – | 50% (active) | – |
